Measurements from PubChem BioAssay.

These compounds were tested against Focal adhesion kinase 1 (Homo sapiens) (UniProt Q05397) (assay: PTK2 protein binding on printed compound slides – biochemical, small-molecule microarray, 635/667 nm fluorescence, BSA, DTT, primary screen (AID 1130;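 also: composite of spot emission at 667 nm and signal to noise over triplicate slides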)). Conditions: 635 nm fluorescence, higher = more signal.
Focal adhesion kinase 1 (Homo sapiens), sequence (Q05397 whole entry, looked up): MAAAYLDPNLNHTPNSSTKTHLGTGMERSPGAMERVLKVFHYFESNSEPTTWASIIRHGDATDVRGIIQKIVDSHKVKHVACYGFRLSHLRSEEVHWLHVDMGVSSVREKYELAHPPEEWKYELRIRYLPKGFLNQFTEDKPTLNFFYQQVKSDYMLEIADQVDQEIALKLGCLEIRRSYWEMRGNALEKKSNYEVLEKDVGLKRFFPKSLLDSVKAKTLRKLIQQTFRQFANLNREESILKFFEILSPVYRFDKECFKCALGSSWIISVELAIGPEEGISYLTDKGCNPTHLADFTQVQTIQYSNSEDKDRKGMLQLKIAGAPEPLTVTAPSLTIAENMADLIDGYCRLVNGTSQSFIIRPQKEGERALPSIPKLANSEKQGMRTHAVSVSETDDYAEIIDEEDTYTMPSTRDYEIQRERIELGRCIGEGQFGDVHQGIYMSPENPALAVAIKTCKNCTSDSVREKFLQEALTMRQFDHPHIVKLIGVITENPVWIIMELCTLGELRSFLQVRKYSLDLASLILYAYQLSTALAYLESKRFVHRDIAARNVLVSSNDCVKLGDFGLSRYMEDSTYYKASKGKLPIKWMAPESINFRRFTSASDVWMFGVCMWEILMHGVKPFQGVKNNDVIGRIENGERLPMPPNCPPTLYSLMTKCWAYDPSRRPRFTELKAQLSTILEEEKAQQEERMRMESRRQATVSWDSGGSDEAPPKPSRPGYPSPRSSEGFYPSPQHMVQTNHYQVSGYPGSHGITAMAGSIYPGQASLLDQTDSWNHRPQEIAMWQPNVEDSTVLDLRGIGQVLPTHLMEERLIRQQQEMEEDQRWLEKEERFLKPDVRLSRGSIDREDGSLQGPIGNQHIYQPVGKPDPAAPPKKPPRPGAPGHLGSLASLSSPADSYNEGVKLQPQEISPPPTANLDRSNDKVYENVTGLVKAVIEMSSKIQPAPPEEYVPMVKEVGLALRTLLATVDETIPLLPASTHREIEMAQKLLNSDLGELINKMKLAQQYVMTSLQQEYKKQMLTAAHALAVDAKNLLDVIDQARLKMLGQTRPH
With `O=C1O[C@H](c2ccccc2)[C@H](c2ccccc2)N2[C@H]1[C@@H](C(=O)Nc1nc3ccccc3s1)[C@]1(C(=O)Nc3ccc(C#CCCO)cc31)[C@H]2c1ccc(OCCO)cc1` the composite z-score was 0.232.
Work on `C=CCOC(=O)[C@H]1[C@@H]2C(=O)O[C@@H](c3ccccc3)[C@@H](c3ccccc3)N2[C@@H](c2ccc(OCCOC(=O)[C@@H]3C[C@@H]4C(=O)N[C@@H](CCCC[N+](C)(C)C)C(=O)N4[C@@H]3c3ccc(O)cc3)cc2)[C@]12C(=O)Nc1ccccc12` yielded a composite z-score of 0.877.
In the case of `COCCCN1C(=O)[C@@]2(Cc3ccccc31)c1ccccc1C(=O)N(Cc1ccccc1C(F)(F)F)[C@H]2c1ccc(CO)cc1`, the composite z-score was 0.521.
Work on `COc1cc2c(cc1OC)CN(C(=O)[C@@H]1[C@H]3C(=O)O[C@H](c4ccccc4)[C@H](c4ccccc4)N3[C@H](c3ccc(O)cc3)[C@@]13C(=O)Nc1ccc(C#CC4(O)CCCCCC4)cc13)CC2` yielded a composite z-score of 0.592.
In the case of `COCCOC(=O)N1C(=O)[C@@]2(c3ccccc31)[C@H](c1ccccc1OCCO)N1[C@H](c3ccccc3)[C@H](c3ccccc3)OC(=O)[C@H]1[C@@H]2C(=O)Nc1nc2ccccc2s1`, the composite z-score was 0.445.
In the case of `C=C[C@H](COC(C)=O)N(C(=O)OC(C)(C)C)S(=O)(=O)c1ccc(Br)cc1`, the composite z-score was 0.461.
`COc1cc(CO)cc(I)c1O[C@H]1C=C(C(=O)NCCO)C[C@@H](N(CCN2CCOCC2)C(=O)C2CCOC2)[C@@H]1O` (stereo partly drawn) showed a composite z-score of -0.508.
Compound `COC(=O)[C@@]1(Cc2ccc(F)cc2)[C@H]2c3cc(C(=O)N4CCCC4)n(Cc4ccc(C)o4)c3C[C@H]2CN1C(=O)c1ccccc1` has a composite z-score of 1.05.
